{"source": "the supplement of paper PMC10849652", "note": "The full data set covers some 8,800 targets. This sample favours those with a hit. About 0.5% of all pairs of compound and target were hits.", "data": [{"compound": "C/C(=N\\NC(=O)C1=CC(=CC=C1)S(=O)(=O)N2CCOCC2)/C3=C(C=CC(=C3)Cl)O", "assay": "log2 fold change, soluble protein after heating vs DMSO (PISA); higher = thermal stabilisation; K562 lysate, 10 uM; active = over 0.2 and 3.5 SD of the protein, either way, in both replicates (recomputed)", "in_short": "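Values give the log-two fold change in thermal stability against solvent controls, from duplicates. Crude K562 extract at 1 mg/mL protein, made by dounce homogenisation in PBS pH 7.4 with 1 mM MgCl2, was treated with 10 μM compound for 30 min. After 3 min heating across 48°C-58°C, aliquots were pooled, adjusted to 0.5% NP-40 at 4°C and centrifuged at 21,000xg for 90 min. The supernatant was measured by TMTpro 16plex LC-MS/MS with channel sums equalised.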", "values": [{"target": "UBXN2B (UniProt Q14CS0)", "log2 fold change": "-0.079 (inactive)"}, {"target": "TRAF2 isoform 2 (UniProt Q12933)", "sequence (Q12933 whole entry, looked up)": "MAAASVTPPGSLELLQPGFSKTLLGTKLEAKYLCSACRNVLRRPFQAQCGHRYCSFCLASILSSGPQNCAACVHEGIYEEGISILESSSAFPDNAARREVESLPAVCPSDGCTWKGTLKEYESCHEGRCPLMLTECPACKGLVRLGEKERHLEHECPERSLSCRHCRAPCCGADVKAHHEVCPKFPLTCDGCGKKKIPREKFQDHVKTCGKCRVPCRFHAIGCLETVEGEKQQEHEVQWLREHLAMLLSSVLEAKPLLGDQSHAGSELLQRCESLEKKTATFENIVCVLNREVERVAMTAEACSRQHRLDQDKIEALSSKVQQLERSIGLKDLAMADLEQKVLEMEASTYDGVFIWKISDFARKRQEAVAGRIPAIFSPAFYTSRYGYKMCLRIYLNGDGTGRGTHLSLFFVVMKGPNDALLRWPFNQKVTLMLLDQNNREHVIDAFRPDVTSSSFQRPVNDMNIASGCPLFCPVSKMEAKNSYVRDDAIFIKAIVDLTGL", "log2 fold change": "-0.002 (inactive)"}, {"target": "TMOD1 (UniProt P28289)", "log2 fold change": "-0.091 (inactive)"}, {"target": "TPD52L2 isoform 7 (UniProt O43399)", "log2 fold change": "-0.028 (inactive)"}, {"target": "TMEM199 (UniProt Q8N511)", "sequence (Q8N511 whole entry, looked up)": "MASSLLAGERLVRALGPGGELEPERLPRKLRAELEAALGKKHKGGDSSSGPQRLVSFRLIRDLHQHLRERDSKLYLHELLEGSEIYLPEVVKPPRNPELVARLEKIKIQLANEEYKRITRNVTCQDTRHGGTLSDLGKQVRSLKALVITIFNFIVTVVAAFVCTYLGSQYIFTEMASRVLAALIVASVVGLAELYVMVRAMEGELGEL", "log2 fold change": "-0.03 (inactive)"}, {"target": "TBCE (UniProt Q15813)", "sequence (Q15813 whole entry, looked up)": "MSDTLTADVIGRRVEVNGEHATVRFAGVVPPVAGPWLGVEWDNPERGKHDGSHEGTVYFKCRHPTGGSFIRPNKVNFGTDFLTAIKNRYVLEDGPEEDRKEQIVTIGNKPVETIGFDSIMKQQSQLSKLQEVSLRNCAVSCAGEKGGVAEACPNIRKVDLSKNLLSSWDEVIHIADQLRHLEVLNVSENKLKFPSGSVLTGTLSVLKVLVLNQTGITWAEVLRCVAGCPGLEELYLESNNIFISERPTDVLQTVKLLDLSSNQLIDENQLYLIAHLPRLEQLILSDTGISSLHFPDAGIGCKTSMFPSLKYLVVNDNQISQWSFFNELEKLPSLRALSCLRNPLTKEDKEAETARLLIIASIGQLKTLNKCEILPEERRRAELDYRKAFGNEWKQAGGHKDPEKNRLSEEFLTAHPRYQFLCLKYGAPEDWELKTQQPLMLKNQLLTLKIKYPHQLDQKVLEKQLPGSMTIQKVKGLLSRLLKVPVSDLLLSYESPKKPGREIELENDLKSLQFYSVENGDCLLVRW", "log2 fold change": "0.049 (inactive)"}, {"target": "TDRD3 isoform 3 (UniProt Q9H7E2)", "log2 fold change": "-0.029 (inactive)"}, {"target": "TRIM33 (UniProt H0Y612)", "log2 fold change": "-0.002 (inactive)"}, {"target": "TGOLN2 isoform 7 (UniProt O43493)", "log2 fold change": "0.007 (inactive)"}, {"target": "TBL3 (UniProt Q12788)", "sequence (Q12788 whole entry, looked up)": "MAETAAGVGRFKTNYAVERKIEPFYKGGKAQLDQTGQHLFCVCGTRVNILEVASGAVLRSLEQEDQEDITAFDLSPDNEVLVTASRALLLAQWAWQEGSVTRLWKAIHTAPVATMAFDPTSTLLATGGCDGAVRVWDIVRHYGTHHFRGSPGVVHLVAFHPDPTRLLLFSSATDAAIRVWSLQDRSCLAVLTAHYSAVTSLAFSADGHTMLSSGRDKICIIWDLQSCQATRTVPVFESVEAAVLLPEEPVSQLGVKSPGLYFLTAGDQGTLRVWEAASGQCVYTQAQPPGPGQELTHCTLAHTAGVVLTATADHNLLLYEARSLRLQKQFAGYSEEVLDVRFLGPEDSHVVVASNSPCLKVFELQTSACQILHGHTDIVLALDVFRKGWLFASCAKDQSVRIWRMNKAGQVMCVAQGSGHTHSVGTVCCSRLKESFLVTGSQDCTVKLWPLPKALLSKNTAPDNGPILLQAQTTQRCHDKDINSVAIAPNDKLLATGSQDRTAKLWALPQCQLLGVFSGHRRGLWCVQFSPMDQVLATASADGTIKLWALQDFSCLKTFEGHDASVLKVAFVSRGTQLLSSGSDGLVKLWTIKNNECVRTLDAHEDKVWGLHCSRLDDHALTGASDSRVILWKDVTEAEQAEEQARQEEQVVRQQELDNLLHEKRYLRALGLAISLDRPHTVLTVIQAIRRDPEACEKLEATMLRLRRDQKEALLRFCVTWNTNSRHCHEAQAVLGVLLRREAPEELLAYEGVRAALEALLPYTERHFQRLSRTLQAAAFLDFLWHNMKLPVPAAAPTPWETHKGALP", "log2 fold change": "-0.001 (inactive)"}, {"target": "TECR (UniProt Q9NZ01)", "log2 fold change": "-0.029 (inactive)"}, {"target": "TTK (UniProt P33981)", "log2 fold change": "-0.1 (inactive)"}, {"target": "TBL2 (UniProt Q9Y4P3)", "log2 fold change": "0.061 (inactive)"}, {"target": "TPP2 (UniProt P29144)", "sequence (P29144 whole entry, looked up)": "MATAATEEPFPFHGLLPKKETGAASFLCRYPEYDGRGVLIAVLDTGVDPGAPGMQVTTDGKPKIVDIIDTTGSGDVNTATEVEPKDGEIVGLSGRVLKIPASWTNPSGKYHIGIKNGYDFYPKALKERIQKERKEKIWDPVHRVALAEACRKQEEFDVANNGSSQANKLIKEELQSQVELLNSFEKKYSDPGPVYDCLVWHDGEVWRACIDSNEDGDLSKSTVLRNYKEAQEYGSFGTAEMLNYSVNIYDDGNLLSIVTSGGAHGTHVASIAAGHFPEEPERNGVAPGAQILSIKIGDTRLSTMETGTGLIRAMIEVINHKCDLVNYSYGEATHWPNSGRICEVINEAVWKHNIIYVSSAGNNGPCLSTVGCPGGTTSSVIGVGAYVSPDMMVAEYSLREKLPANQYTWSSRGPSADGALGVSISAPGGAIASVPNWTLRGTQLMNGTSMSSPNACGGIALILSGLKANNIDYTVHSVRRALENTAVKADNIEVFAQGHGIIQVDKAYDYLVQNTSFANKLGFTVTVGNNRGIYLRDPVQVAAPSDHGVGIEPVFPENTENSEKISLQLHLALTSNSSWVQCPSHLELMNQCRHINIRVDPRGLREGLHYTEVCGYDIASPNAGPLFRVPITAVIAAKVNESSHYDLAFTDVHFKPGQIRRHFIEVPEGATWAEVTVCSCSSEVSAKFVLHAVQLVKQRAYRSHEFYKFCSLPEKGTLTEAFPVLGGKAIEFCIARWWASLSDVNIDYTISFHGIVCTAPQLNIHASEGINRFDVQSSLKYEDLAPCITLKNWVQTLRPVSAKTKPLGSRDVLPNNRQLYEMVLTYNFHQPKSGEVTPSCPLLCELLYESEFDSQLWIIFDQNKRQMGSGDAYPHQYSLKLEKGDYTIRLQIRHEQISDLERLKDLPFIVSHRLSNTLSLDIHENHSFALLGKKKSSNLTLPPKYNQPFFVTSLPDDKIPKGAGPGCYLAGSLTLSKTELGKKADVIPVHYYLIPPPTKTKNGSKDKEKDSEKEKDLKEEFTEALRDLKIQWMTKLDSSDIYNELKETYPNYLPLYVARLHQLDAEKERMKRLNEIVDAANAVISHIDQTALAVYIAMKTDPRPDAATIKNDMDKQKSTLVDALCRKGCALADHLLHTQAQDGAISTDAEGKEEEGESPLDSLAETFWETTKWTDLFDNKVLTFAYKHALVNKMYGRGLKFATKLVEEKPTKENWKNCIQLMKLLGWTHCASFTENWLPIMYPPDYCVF", "log2 fold change": "-0.098 (inactive)"}, {"target": "UBAP2 (UniProt Q5T6F2)", "sequence (Q5T6F2 whole entry, looked up)": "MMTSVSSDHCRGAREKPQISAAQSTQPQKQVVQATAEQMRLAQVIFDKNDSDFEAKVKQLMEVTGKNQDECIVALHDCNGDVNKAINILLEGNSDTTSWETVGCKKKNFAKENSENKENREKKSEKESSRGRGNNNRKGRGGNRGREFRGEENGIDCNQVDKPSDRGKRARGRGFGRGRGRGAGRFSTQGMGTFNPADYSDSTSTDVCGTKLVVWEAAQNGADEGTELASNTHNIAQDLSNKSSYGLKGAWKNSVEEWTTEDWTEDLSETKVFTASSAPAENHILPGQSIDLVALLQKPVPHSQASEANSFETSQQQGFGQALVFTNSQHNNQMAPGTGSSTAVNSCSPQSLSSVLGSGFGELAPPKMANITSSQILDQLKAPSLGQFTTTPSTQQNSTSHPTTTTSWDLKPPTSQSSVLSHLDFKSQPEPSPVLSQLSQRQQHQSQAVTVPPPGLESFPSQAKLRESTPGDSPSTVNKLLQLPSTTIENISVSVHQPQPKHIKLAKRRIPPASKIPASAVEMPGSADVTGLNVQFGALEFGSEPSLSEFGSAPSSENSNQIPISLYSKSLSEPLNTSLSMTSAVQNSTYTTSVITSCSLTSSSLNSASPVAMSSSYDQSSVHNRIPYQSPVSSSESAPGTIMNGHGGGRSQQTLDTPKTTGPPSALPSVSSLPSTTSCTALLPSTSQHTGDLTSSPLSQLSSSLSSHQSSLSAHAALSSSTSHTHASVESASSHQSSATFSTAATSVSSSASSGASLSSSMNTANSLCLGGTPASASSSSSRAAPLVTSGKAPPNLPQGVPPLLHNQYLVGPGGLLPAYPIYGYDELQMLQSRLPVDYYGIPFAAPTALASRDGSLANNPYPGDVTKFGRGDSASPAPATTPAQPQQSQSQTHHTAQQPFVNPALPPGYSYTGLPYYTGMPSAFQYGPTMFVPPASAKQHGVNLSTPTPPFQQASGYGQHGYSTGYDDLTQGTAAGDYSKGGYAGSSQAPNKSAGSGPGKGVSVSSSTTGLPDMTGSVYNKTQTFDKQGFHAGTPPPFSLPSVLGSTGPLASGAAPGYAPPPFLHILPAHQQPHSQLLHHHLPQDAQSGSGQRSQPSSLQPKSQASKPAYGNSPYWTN", "log2 fold change": "-0.02 (inactive)"}, {"target": "TMEM14C (UniProt Q9P0S9)", "sequence (Q9P0S9 whole entry, looked up)": "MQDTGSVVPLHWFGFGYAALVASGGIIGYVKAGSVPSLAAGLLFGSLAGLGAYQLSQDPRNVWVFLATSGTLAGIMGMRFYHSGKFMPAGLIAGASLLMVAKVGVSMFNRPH", "log2 fold change": "-0.201 (inactive)"}, {"target": "TPM4 (UniProt P67936)", "log2 fold change": "0.048 (inactive)"}, {"target": "TBK1 (UniProt Q9UHD2)", "log2 fold change": "-0.066 (inactive)"}, {"target": "TMPO (UniProt P42166)", "log2 fold change": "-0.038 (inactive)"}, {"target": "TFPI (UniProt P10646)", "sequence (P10646 whole entry, looked up)": "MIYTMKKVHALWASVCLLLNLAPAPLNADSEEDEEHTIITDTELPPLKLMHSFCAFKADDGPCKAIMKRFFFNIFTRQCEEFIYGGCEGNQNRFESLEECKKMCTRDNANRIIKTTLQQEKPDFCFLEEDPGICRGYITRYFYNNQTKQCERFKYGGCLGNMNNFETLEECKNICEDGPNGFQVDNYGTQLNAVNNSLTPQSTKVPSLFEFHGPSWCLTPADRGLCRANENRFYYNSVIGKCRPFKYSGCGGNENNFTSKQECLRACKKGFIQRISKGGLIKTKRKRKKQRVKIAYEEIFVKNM", "log2 fold change": "0.093 (inactive)"}, {"target": "TRIM11 (UniProt Q96F44)", "log2 fold change": "-0.012 (inactive)"}, {"target": "TRIM25 (UniProt Q14258)", "log2 fold change": "-0.024 (inactive)"}, {"target": "TRAPPC12 (UniProt Q8WVT3)", "log2 fold change": "-0.01 (inactive)"}]}]}
